Reference: PubChem BioAssay (NCATS)
Values joined by “and” are separate entries in the source; they are usually repeats but may differ in a detail not shown here. Equal values may be shown once. Results filed as inconclusive are left out. Some compounds were tested as several samples or in several runs, with calls that do not always agree. Active and inactive are the calls of the source. Calls follow the shape of the dose curve; as a rule, active = well fitted inhibition curve with a large enough effect; inconclusive = small, poorly fitted or top-dose-only effect; inactive = flat fitted curve, though single readings scatter.

Assay: Drug repurposing screens with cells derived from glioblastoma tumor samples (AID 1345199); also: nearly all actives have a fitted effect of over 40% in size
Conditions: GBM patient neurospheres viability, ATP luminescence, 48 h
Experimental: CD133+ cells were isolated from GBM patient biopsies and cultured as neurospheres. Neurospheres from four patients were used to screen the NCATS pharmaceutical collection (NPC) library of approved drugs and bioactive compounds. […] The neurospheres were incubated with drugs for 48 hours in 1536-well format, then assayed with an ATP content cell viability assay. […] These hits were cherry picked to confirm activity in the four original GBM lines screened plus three other slower growing GMB lines (unable to yield enough cells for a full primary screen). Variable activities of the confirmed primary hits in the different GBM patient lines were observed. The patient line 206 responded to the greatest number of compounds and line 923 responded to the least amount of active compounds.

[1] = at 20 µM (top of the series), tumour line C
[2] = at 21.2 µM (top of the series), tumour line B
[3] = at 21.2 µM (top of the series), tumour line D
[4] = at 21.3 µM (top of the series), tumour line A
[5] = at 45.9 µM (top of the series), tumour line B
[6] = at 45.9 µM (top of the series), tumour line D
[7] = at 46 µM (top of the series), tumour line A
[8] = at 46.1 µM (top of the series), tumour line C
% is scaled to controls: 0 for no effect and ±100 for the full control effect; potency is read from the fitted curve at half-maximal effect.

C[C@H](N)[C@H](O)c1cccc(O)c1
inactive: activity, negative = cell killing [1] -4.02% | activity, negative = cell killing [2] -13% | activity, negative = cell killing [3] -3.31% | activity, negative = cell killing [4] -12.7%

C#CCN(C)Cc1ccccc1
inactive: activity, negative = cell killing [1] -8.08% | activity, negative = cell killing [2] -12.4% | activity, negative = cell killing [3] -7.66% | activity, negative = cell killing [4] -32.1%

CCCCCCCCCCCCCCCCCCOCC(O)CO (stereo not given)
inactive: activity, negative = cell killing [5] 0.27% | activity, negative = cell killing [6] 9.38% | activity, negative = cell killing [7] -23.8% | activity, negative = cell killing [8] 24.6%

CC(=O)O[C@@]12CO[C@@H]1C[C@H](O)[C@@]1(C)C(=O)[C@H](O)C3=C(C)[C@@H](OC(=O)[C@H](O)[C@@H](NC(=O)OC(C)(C)C)c4ccccc4)C[C@@](O)([C@@H](OC(=O)c4ccccc4)[C@H]21)C3(C)C
inactive: activity, negative = cell killing [5] -12.5% and -11.2% | activity, negative = cell killing [6] -11.2% and -24.9%
active: Potency (tumour line A) 10 µM

CC1=C(CC(=O)O)c2cc(F)ccc2/C1=C\c1ccc(S(C)(=O)=O)cc1
inactive: activity, negative = cell killing [5] -11.4% | activity, negative = cell killing [6] -18.4% | activity, negative = cell killing [7] -33% | activity, negative = cell killing [8] 4.54%

N[C@H]1C(O)O[C@H](CO)[C@@H](O)[C@@H]1O (stereo not given in full)
inactive: activity, negative = cell killing [5] -5.64% | activity, negative = cell killing [6] 4.44% | activity, negative = cell killing [7] -25.4% | activity, negative = cell killing [8] -6.46%

CCOC(CN1CCN(CC(C)C(=O)c2ccccc2)CC1)c1ccccc1 (stereo not given)
active: Potency (tumour line A) 12.6 µM
inactive: activity, negative = cell killing [5] -10.2%

O=c1cc[nH]c(=O)[nH]1
inactive: activity, negative = cell killing [5] -1.25% | activity, negative = cell killing [6] -13.5% | activity, negative = cell killing [7] -25.6% | activity, negative = cell killing [8] -13%

CCN(CC)C(=O)Nc1ccc(OCC(O)CNC(C)(C)C)c(C(C)=O)c1 (stereo not given)
inactive: activity, negative = cell killing [5] -20.9% | activity, negative = cell killing [6] 0.286% | activity, negative = cell killing [8] -24.6%

NC(CSCC(=O)O)C(=O)O (stereo not given)
inactive: activity, negative = cell killing [5] -1.36% | activity, negative = cell killing [6] -6.13% | activity, negative = cell killing [7] -25.4% | activity, negative = cell killing [8] -7.6%

CC(=O)Oc1c(C)c(C)c2c(c1C)CC[C@@](C)(CCC[C@H](C)CCC[C@H](C)CCCC(C)C)O2
inactive: activity, negative = cell killing [5] -3.11% and -14.8% and -20.3% | activity, negative = cell killing [6] -2.72% and -19.7% and -14.1% | activity, negative = cell killing [7] -21.7% and -44.1% | activity, negative = cell killing [8] -8.98% and 2.94% and -0.939%
